The antibiotic and cytotoxicity screens of Wong et al. (2023)
About 3,300 (8.5%) of roughly 39,000 compounds were called active. The full list was thinned out, with actives kept by preference.

Test system: HepG2
Test: cytotoxicity call (relative viability < 0.9)
Details: 10 µM

Structure (SMILES)	cytotoxicity call
COc1ccc(S(=O)(=O)N(C)C[C@H]2Oc3ccc(NS(=O)(=O)c4cccs4)cc3C(=O)N([C@H](C)CO)C[C@@H]2C)cc1	inactive
C[C@@H]1CCCCO[C@@H](CN(C)Cc2ccc(C(F)(F)F)cc2)[C@H](C)CN([C@H](C)CO)C(=O)c2cc(NS(=O)(=O)c3ccc(Cl)cc3)ccc2O1	active
Cc1ccc(S(=O)(=O)Nc2ccc3c(c2)C(=O)N([C@H](C)CO)C[C@@H](C)[C@@H](CN(C)Cc2ccc(-c4ccccc4)cc2)O3)cc1	active
C[C@@H]1CCCCO[C@@H](CN(C)S(=O)(=O)c2ccccc2)[C@H](C)CN([C@H](C)CO)C(=O)c2cc(NC(=O)Nc3ccc(C(F)(F)F)cc3)ccc2O1	inactive
COc1ccc(C2=N[C@H](c3ccc(Cl)cc3)[C@H](c3ccc(Cl)cc3)N2C(=O)N2CCNC(=O)C2)c(OC(C)C)c1	inactive
CC(C)NCC(O)COc1cccc2[nH]c3ccccc3c12 (configuration not stated)	active
Cn1cnc(S(=O)(=O)N2C[C@@H](O)COC[C@@H]3O[C@H](CC(=O)NCc4cc(F)cc(F)c4)CC[C@H]32)c1	inactive
C[C@H](CO)N1C[C@H](C)[C@@H](CN(C)Cc2ccc(-c3ccccc3)cc2)Oc2ccc(NS(=O)(=O)c3ccccc3)cc2CC1=O	inactive
C[C@H]1CN([C@@H](C)CO)C(=O)c2cccc(NC(=O)c3nc4ccccc4s3)c2O[C@@H]1CN(C)C(=O)Nc1cccc2ccccc12	inactive
NC(=O)CN1C(=O)C(=O)c2cc(Cl)ccc21	inactive
C[C@H]1CN([C@@H](C)CO)C(=O)c2cccc(NC(=O)Nc3ccc(C(F)(F)F)cc3)c2O[C@@H]1CN(C)Cc1ccc(Cl)c(Cl)c1	active
Cn1cnc2c1c(=O)[nH]c(=O)n2C	inactive
C[C@@H]1CN([C@H](C)CO)C(=O)c2cc(NC(=O)c3ccncc3)ccc2O[C@H]1CN(C)Cc1ccc(C(=O)O)cc1	inactive
COc1ccc(NC(=O)Cn2c(=O)c3c(OC)ccnc3n(C)c2=O)c(OC)c1	inactive
C[C@@H]1CN([C@H](C)CO)C(=O)c2cc(NC(=O)Nc3ccc(F)cc3)ccc2O[C@H]1CN(C)C(=O)Nc1ccc(C(F)(F)F)cc1	inactive
OC[C@H]1CC[C@@H]2O[C@H](CCc3ccc(C#Cc4ccccc4)cc3)[C@@H](n3cc(-c4ccccc4)nn3)C[C@@H]2O1	active
C[C@@H]1CN([C@H](C)CO)C(=O)c2c(c3ccccc3n2C)-c2ccccc2CO[C@@H]1CN(C)Cc1ccc(C(F)(F)F)cc1	inactive
C[C@@H]1CN([C@@H](C)CO)C(=O)c2cc(NC(=O)Nc3cccc4ccccc34)ccc2O[C@H]1CN(C)Cc1ccccc1	inactive
O=C(N[C@H](c1ccc2ccccc2n1)c1cccs1)C1CCN(Cc2cccc(C(F)(F)F)c2)CC1	inactive
CN1CCN(C(=O)C[C@H]2CC[C@H]3[C@@H](COc4ccc(NC(=O)c5cccs5)cc4C(=O)N3C)O2)CC1	inactive
C[C@H]1CN([C@@H](C)CO)C(=O)Cc2cc(NC(=O)NC3CCCCC3)ccc2O[C@@H]1CN(C)Cc1ccc(Oc2ccccc2)cc1	inactive

Structure (SMILES)	cytotoxicity call
C=CCC[C@H](Cc1ccc(F)cc1)C(=O)O[C@@H](CNC(=O)[C@@H](CC=C)CC(=O)N(CCO)Cc1ccccc1)c1ccccc1	active
C[C@H](CO)N1C[C@H](C)[C@H](CN(C)Cc2ccc(C(F)(F)F)cc2)Oc2c(NC(=O)CCCCCC(=O)Nc3ccccc3N)cccc2C1=O	inactive
C[C@@H]1CCCCO[C@H](CN(C)Cc2ccc3c(c2)OCO3)[C@@H](C)CN([C@H](C)CO)C(=O)c2cc(NC(=O)Nc3ccccc3)ccc2O1	inactive
COc1ccc2c3c([nH]c2c1)[C@H](CO)N(C[C@]13CCN(CC1)CC1CCCC1)S(=O)(=O)c1cn(cn1)C	inactive
COc1ccc(NC(=O)Nc2cccc3c2O[C@@H](CN(C)S(C)(=O)=O)[C@H](C)CN([C@H](C)CO)C3=O)cc1	inactive
CN[C@@H]1[C@@H](O)[C@@H](O[C@@H]2[C@@H](O)[C@H](O[C@H]3OC(CN)=CC[C@H]3N)[C@@H](N)C[C@H]2N)OC[C@]1(C)O	inactive
NC[C@H]1COC2(CCCCC2)O1	inactive
CN1CCN(C(=O)C[C@@H]2C=C[C@@H](NC(=O)c3ccc4c(c3)OCO4)[C@H](CO)O2)CC1	inactive
COc1ccc(NC(=O)N(C)C[C@@H]2OCCCC[C@@H](C)Oc3ccc(NS(=O)(=O)c4ccc(C)cc4)cc3C(=O)N([C@@H](C)CO)C[C@@H]2C)cc1	inactive
C[C@H]1CN([C@@H](C)CO)C(=O)c2cccc(NC(=O)Nc3cccc4ccccc34)c2O[C@H]1CN(C)Cc1ccc(C(=O)Nc2ccccc2N)cc1	active
C[C@H]1CN([C@@H](C)CO)C(=O)c2cc(NS(C)(=O)=O)ccc2O[C@@H]1CN(C)C(=O)Nc1ccc(C(F)(F)F)cc1	inactive
C[C@H]1CN([C@@H](C)CO)C(=O)c2cc(NC(=O)Nc3ccc(C(F)(F)F)cc3)ccc2O[C@H]1CN(C)Cc1ccc(C(F)(F)F)cc1	inactive
CCOC(=O)c1ccc(NC(=S)N[C@@H](NC(=O)c2ccc(Br)cc2)C(Cl)(Cl)Cl)cc1	inactive
Cc1ccc(S(=O)(=O)N(C)C[C@H]2OCCCC[C@@H](C)Oc3ccc(NC(=O)C4CCCCC4)cc3C(=O)N([C@@H](C)CO)C[C@H]2C)cc1	inactive
CN(C)CCCNC(=O)C[C@H]1CC[C@H]2[C@@H](COc3ccc(NC(=O)c4ccccc4F)cc3C(=O)N2C)O1	inactive
NNC(=S)NCc1ccc(F)cc1	inactive
CC(C)NC(=O)Nc1ccc2c(c1)C(=O)N([C@@H](C)CO)C[C@@H](C)[C@@H](CN(C)Cc1ccccc1)OCCCC[C@@H](C)O2	inactive
C[C@@H]1CCCCO[C@@H](CN(C)C(=O)NC2CCCCC2)[C@@H](C)CN([C@H](C)CO)C(=O)c2cc(NC(=O)Cc3ccccc3)ccc2O1	inactive
Cc1noc(C)c1S(=O)(=O)Nc1ccc2c(c1)C(=O)N([C@H](C)CO)C[C@@H](C)[C@@H](CN(C)C(=O)Nc1ccc(F)cc1)OCCCC[C@@H](C)O2	inactive
C[C@@H]1CN([C@@H](C)CO)C(=O)c2cc(NC(=O)c3ccccc3)ccc2O[C@@H](C)CCCCO[C@H]1CN(C)Cc1ccncc1	inactive
COc1ccc(CN(C)C[C@H]2OCCCC[C@@H](C)Oc3ccc(NC(=O)Nc4ccc5c(c4)OCO5)cc3C(=O)N([C@@H](C)CO)C[C@@H]2C)cc1	inactive

Structure (SMILES)	cytotoxicity call
C[C@@H]1CN([C@H](C)CO)C(=O)c2cc(NC(=O)c3ccncc3)ccc2O[C@@H](C)CCCCO[C@H]1CN(C)C(=O)Nc1cccc2ccccc12	inactive
C[C@@H]1CN([C@H](C)CO)S(=O)(=O)c2ccc(C#CCN(C)C)cc2O[C@H]1CN(C)Cc1ccc(F)cc1	active
C[C@@H]1CN([C@H](C)CO)C(=O)Cc2cc(NS(=O)(=O)c3ccc(F)cc3)ccc2O[C@H]1CN(C)Cc1ccc(-c2ccccc2)cc1	active
Cc1ccc(S(=O)(=O)N(C)C[C@@H]2Oc3ccc(NC(=O)Nc4cccc5ccccc45)cc3CC(=O)N([C@@H](C)CO)C[C@H]2C)cc1	inactive
C[C@@H]1CCCCO[C@@H](CN(C)S(=O)(=O)c2ccc(F)cc2)[C@H](C)CN([C@H](C)CO)C(=O)c2cc(NC(=O)C3CCCCC3)ccc2O1	active
COC(=O)C[C@@H]1CC[C@H]2[C@@H](COC[C@@H](O)CN2S(=O)(=O)c2ccccc2C)O1	inactive
CCC(=O)N(C)C[C@H]1Oc2ncc(C#C[C@@H](C)O)cc2C(=O)N([C@@H](C)CO)C[C@H]1C	inactive
O=C(C[C@H]1C[C@H]2c3cc(NC(=O)NC4CCCC4)ccc3O[C@H]2[C@@H](CO)O1)NCc1ccc(Oc2ccccc2)cc1	inactive
C[C@@H]1CN([C@H](C)CO)C(=O)c2cc(NC(=O)NC3CCCCC3)ccc2O[C@@H](C)CCCCO[C@@H]1CN(C)C(=O)c1ccccc1	inactive
O=C(/C=N/O)Nc1ccccc1C(=O)O	inactive
O=C(CCCCCCC(=O)Nc1ccc([C@H]2C[C@H](c3ccccc3)O[C@H](c3ccc(Oc4ccccc4)cc3)O2)cc1)NO	inactive
O=C(Nc1cccc2cccnc12)[C@@H]1[C@H](c2ccc(C(F)(F)F)cc2)CC(=O)N1C(=O)OCc1ccccc1	inactive
C[C@@H]1CN([C@H](C)CO)S(=O)(=O)c2ccc(C#CC3(O)CCCC3)cc2O[C@@H]1CN(C)C(=O)c1ccccc1	inactive
C#CCSC1=N[C@@]2(COCc3ccc(OC)cc3)Oc3ccccc3[C@H]([C@H]2CO[Si](C)(C)C(C)(C)C)N1C(=O)c1ccccc1	inactive
COc1ccc(S(=O)(=O)Nc2ccc3c(c2)C(=O)N([C@@H](C)CO)C[C@@H](C)[C@H](CN(C)Cc2ccc(Cl)c(Cl)c2)O3)cc1	active
C[C@H](CO)N1C[C@H](C)[C@H](CN(C)Cc2ccc(C(F)(F)F)cc2)OCc2ccccc2-c2c(n(C)c3ccccc23)C1=O	inactive
Cc1ccc(S(=O)(=O)N(C)C[C@H]2Oc3ccc(NS(=O)(=O)c4cccs4)cc3C(=O)N([C@H](C)CO)C[C@@H]2C)cc1	inactive
COc1ccc(NC(=O)N(C)C[C@@H]2OCCCC[C@@H](C)Oc3ccc(NC(=O)NC(C)C)cc3C(=O)N([C@@H](C)CO)C[C@H]2C)cc1	inactive
Cc1cnc(Nc2ccc(F)cc2Cl)nc1-c1c[nH]c(C(=O)N[C@H](CO)c2cccc(Cl)c2)c1	active
C[C@@H]1CN([C@@H](C)CO)C(=O)Cc2cc(NS(=O)(=O)c3ccccc3)ccc2O[C@@H]1CN(C)S(=O)(=O)c1cn(C)cn1	inactive
